PubChem BioAssay (Tox21)
Inconclusive results are not listed. A call without a number means that no potency is given here. A number with no mark means an inactive call. Calls of active or inactive are those of the source. Calls follow the shape of the dose curve; as a rule, active = well fitted cell-killing curve with a large enough effect in the repeat runs; inconclusive = weak or mixed curves, or effect the other way; inactive = flat fitted curve, though single readings scatter.

Assays:
[1] = cAMP Responsive Elements (CRE) small molecule antagonists, cell-based qHTS assay: qHTS cell viability counter screen (AID 2060913); also: nearly all actives have a fitted effect of over 40% in size
In short: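 Steps: cells plated and held 18 hrs at 37 C/5% CO2; compounds and NKH477 (0.25 uM final) added; 3 hrs incubation; reporter substrate read; CellTiter-Glo added to measure cytotoxicity by luminescence.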

[2] = cAMP Responsive Elements (CRE) small molecule agonists, cell-based qHTS assay: qHTS cell viability counter screen (AID 2060914); also: nearly all actives have a fitted effect of over 50% in size
In short: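 In the same wells as the reporter read, viability of CRE-bla HEK 293T cells was quantified by CellTiter-Glo luminescence after a 3 h compound exposure.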
Potency is read from the fitted curve at half-maximal effect.

SMILES | viability change, negative = cytotoxic [1] | activity change, negative = cytotoxicity [2] | Potency [1] | Potency [2]
CCN(CCO)CCCC(C)Nc1ccnc2cc(Cl)ccc12 (stereo not drawn) | 24.8% [at 8.39 µM] | -9.15% [at 8.39 µM] |  | 
N#[N+]c1ccc2c(S(=O)(=O)[O-])cccc2c1O |  |  | inactive | inactive
O=C1CCCc2c(O)cccc21 |  |  | inactive | inactive
CCCCC(CC)CN (stereo not drawn) |  |  | inactive | inactive
CN1C(C(=O)Nc2ccccn2)=C(O)c2ccccc2S1(=O)=O |  |  | inactive | inactive
CCCCCCCCCCCC(=O)Cl |  |  | inactive | inactive
O=C(c1ccc(O)c(O)c1)c1ccc(O)cc1O |  |  | inactive | inactive
CCC(=O)Oc1ccc(/C(CC)=C(\CC)c2ccc(OC(=O)CC)cc2)cc1 |  |  | inactive | inactive
CCCC(=O)O |  |  | inactive | inactive
COc1cccc(OC)c1 |  |  | inactive | inactive
C1=CCCC1 |  |  | inactive | inactive
O=c1[nH]cnc2c1ncn2[C@@H]1O[C@H](CO)[C@@H](O)[C@H]1O |  |  | inactive | inactive
COc1nc(C)nc(NC(=O)NS(=O)(=O)c2ccccc2OCCCl)n1 |  |  | inactive | inactive
CCC(=O)OCCC(C)CCC=C(C)C (stereo not drawn) |  |  | inactive | inactive
CCOC(=O)C1=C(C)NC(C)=C(C(=O)OC)C1c1cccc(Cl)c1Cl (stereo not drawn) |  |  | inactive | inactive
NS(=O)(=O)c1cc2c(cc1Cl)NC=NS2(=O)=O |  |  | inactive | inactive
NC(=O)c1cn(Cc2c(F)cccc2F)nn1 |  |  | inactive | inactive
CC(C)OC(=O)c1ccccc1 |  |  | inactive | inactive
Cc1ccc(-c2ncc(Cl)cc2-c2ccc(S(C)(=O)=O)cc2)cn1 |  |  | inactive | inactive
CCCCCCCCC(CO)CCCCCC (stereo not drawn) |  |  | inactive | inactive
CCN(CC)CCOCCOC(=O)C1(c2ccccc2)CCCC1 |  |  | inactive | inactive
CN1CCC(=C2c3ccccc3CC(=O)c3sccc32)CC1 |  |  | inactive | inactive
Oc1cccc(Nc2ccccc2)c1 |  |  | inactive | inactive
CCCCC(CC)CN1C(=O)C2C3C=CC(C3)C2C1=O (stereo not drawn) |  |  | inactive | inactive
CCn1nc(C(=O)O)c(=O)c2cc3c(cc21)OCO3 |  |  | inactive | inactive
Clc1nc2ccccc2nc1Cl |  |  | inactive | inactive
CCN1C(=O)c2ccccc2C1Nc1ccc(OCCN2CCCCC2)cc1 (stereo not drawn) |  |  | inactive | inactive

SMILES | viability change, negative = cytotoxic [1] | activity change, negative = cytotoxicity [2] | Potency [1] | Potency [2]
NC(=O)c1cc[n+](CC2=C(C(=O)[O-])N3C(=O)[C@@H](NC(=O)Cc4cccs4)[C@H]3SC2)cc1 |  |  | inactive | inactive
CC(=O)OCC[N+](C)(C)C |  |  | inactive | inactive
CC(C)Oc1ccccc1O |  |  | inactive | inactive
CC(C)OB(OC(C)C)OC(C)C |  |  | inactive | inactive
O=C1NCC2(CCN(CCc3ccccc3)CC2)O1 |  |  | inactive | inactive
CCNC(=O)N1CCN(CCCC(c2ccc(F)cc2)c2ccc(F)cc2)CC1 |  |  | inactive | inactive
NC(=O)c1ccccc1N |  |  | inactive | inactive
CCC1Nc2cc(Cl)c(S(N)(=O)=O)cc2S(=O)(=O)N1 (stereo not drawn) |  |  | inactive | inactive
CCCCCCC1(C)CCC(=O)O1 (stereo not drawn) |  |  | inactive | inactive
COC(=O)c1ccccc1Cl |  |  | inactive | inactive
CC1=C(C)S(=O)(=O)CCS1(=O)=O |  |  | inactive | inactive
CCCCCCCCCC[N+](C)(CCCCCCCCCC)CCC[Si](OC)(OC)OC |  |  | 27.3 µM (active) | 24.3 µM (active)
O=C1CCCC1 |  |  | inactive | inactive
Clc1cc(Cl)c(Cl)cc1Cl |  |  | inactive | inactive
COc1cccc(OC)c1C(=O)N[C@@H]1C(=O)N2[C@@H]1SC(C)(C)[C@@H]2C(=O)O |  |  | inactive | inactive
COC(=O)/C=C\C(=O)OC |  |  | inactive | inactive
O=c1n(CC2CO2)c(=O)n(CC2CO2)c(=O)n1CC1CO1 (stereo not drawn) |  |  | inactive | inactive
CC(C)(C)NCCNC(C)(C)C |  |  | inactive | inactive
COCCCC/C(=N\OCCN)c1ccc(C(F)(F)F)cc1 |  |  | inactive | inactive
CCSC(=O)N(CC)CC |  |  | inactive | inactive
CCO/C=C1\N=C(c2ccccc2)OC1=O |  |  | inactive | inactive
CCc1ccc(CC)cc1 |  |  | inactive | inactive
Cc1cccc(O)c1N |  |  | inactive | inactive
CCO[Si](CC(C)C)(OCC)OCC |  |  | inactive | inactive
C[Si](C)=O | 7.47% [at 8.39 µM] | -0.0708% [at 8.39 µM] |  | 
CC(=O)OC[C@H]1O[C@@H](OC(C)=O)[C@H](OC(C)=O)[C@@H]1OC(C)=O |  |  | inactive | inactive
O=S(=O)(O)c1cc(O)ccc1O |  |  | inactive | inactive
